The supplement of paper PMC10849652
Targets with a hit are over-represented here; the source holds about 7,900 in all. About 0.6% of all pairs of compound and target were hits.

How the values were obtained:
Assay in all cases: log2 fold change, soluble protein after heating vs DMSO (PISA); higher = thermal stabilisation; K562 cells, 10 uM, 30 min; active = over 0.2 and 3.5 SD of the protein, either way, in both replicates (recomputed)
[1] = biological target: YWHAB (UniProt P31946)
Method in brief: (§1)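 K562 cells at 2×10^6 cells/mL were given 10 μM compound for 30 min. Aliquots then went through 3 min of heating across 48°C-58°C, were pooled, and were extracted in PBS with 0.5% NP-40 at 4°C, and the supernatant after 21,000xg for 90 min was quantified by TMTpro 16plex LC-MS/MS with channel sums equalised. Thermal stability relative to control samples, from duplicates, is given as log2 fold change.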

[2] = biological target: YWHAQ (UniProt P27348)
Method in brief: as §1

[3] = biological target: YWHAZ (UniProt E7ESK7)
Method in brief: as §1

[4] = biological target: YWHAZ (UniProt P63104)
Method in brief: as §1

[5] = biological target: YY1 (UniProt P25490)
Method in brief: as §1

[6] = biological target: ZADH2 (UniProt Q8N4Q0)
Method in brief: as §1

[7] = biological target: ZBTB21 (UniProt Q9ULJ3)
Method in brief: as §1

[8] = biological target: ZBTB43 (UniProt O43298)
Method in brief: as §1

[9] = biological target: ZC3H18 (UniProt Q86VM9)
Method in brief: as §1

[10] = biological target: ZC3H8 (UniProt Q8N5P1)
Method in brief: as §1

[11] = biological target: ZC3HC1 (UniProt Q86WB0)
Method in brief: as §1

[12] = biological target: ZDHHC17 (UniProt Q8IUH5)
Method in brief: as §1

[13] = biological target: ZDHHC20 (UniProt Q5W0Z9)
Method in brief: as §1

[14] = biological target: ZDHHC5 (UniProt Q9C0B5)
Method in brief: as §1

[15] = biological target: ZDHHC7 isoform 2 (UniProt Q9NXF8)
Method in brief: as §1

[16] = biological target: ZDHHC8 isoform 3 (UniProt Q9ULC8)
Method in brief: as §1

[17] = biological target: ZCCHC9 (UniProt Q8N567)
Method in brief: as §1

[18] = biological target: ZDHHC6 (UniProt Q9H6R6)
Method in brief: as §1

[19] = biological target: ZBTB17 isoform 2 (UniProt Q13105)
Method in brief: as §1

[20] = biological target: ZCCHC17 (UniProt Q9NP64)
Method in brief: as §1

Measured: log2 fold change

Chain of YWHAB (P31946 whole entry, looked up): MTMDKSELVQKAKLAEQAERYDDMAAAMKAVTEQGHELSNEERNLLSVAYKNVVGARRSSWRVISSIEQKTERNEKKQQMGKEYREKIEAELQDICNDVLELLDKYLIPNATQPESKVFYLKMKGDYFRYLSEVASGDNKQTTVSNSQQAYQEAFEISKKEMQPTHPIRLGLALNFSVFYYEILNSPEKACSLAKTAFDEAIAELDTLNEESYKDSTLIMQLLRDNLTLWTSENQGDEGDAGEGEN
Chain of ZDHHC20 (Q5W0Z9 whole entry, looked up): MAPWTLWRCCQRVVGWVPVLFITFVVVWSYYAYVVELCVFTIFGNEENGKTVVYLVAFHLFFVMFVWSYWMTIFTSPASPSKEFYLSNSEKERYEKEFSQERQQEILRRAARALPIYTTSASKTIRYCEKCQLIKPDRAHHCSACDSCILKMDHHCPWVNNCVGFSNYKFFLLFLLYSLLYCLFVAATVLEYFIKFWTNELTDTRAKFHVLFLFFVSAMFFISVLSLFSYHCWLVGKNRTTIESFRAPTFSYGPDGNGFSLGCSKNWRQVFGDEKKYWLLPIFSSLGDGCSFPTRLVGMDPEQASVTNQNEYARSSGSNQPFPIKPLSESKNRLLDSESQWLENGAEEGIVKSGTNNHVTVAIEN
Chain of ZBTB43 (O43298 whole entry, looked up): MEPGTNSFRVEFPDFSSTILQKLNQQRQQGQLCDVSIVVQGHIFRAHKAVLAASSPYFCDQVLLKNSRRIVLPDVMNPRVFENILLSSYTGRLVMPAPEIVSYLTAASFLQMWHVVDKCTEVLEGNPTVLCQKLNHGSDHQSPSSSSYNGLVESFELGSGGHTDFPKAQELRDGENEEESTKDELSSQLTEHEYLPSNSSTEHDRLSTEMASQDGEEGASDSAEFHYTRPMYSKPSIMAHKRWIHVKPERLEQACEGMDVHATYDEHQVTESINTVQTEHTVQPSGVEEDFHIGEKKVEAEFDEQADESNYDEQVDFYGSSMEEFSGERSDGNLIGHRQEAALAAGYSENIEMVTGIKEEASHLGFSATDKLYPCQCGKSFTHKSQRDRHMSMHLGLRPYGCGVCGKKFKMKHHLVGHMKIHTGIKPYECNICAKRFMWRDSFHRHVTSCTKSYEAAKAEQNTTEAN
Chain of YWHAQ (P27348 whole entry, looked up): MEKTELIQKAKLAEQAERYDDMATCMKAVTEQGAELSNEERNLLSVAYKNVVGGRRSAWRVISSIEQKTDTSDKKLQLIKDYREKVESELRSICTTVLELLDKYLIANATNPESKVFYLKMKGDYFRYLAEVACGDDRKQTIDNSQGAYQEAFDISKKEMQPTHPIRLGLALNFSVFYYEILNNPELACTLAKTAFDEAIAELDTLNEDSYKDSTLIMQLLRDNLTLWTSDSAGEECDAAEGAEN
Chain of ZBTB21 (Q9ULJ3 whole entry, looked up): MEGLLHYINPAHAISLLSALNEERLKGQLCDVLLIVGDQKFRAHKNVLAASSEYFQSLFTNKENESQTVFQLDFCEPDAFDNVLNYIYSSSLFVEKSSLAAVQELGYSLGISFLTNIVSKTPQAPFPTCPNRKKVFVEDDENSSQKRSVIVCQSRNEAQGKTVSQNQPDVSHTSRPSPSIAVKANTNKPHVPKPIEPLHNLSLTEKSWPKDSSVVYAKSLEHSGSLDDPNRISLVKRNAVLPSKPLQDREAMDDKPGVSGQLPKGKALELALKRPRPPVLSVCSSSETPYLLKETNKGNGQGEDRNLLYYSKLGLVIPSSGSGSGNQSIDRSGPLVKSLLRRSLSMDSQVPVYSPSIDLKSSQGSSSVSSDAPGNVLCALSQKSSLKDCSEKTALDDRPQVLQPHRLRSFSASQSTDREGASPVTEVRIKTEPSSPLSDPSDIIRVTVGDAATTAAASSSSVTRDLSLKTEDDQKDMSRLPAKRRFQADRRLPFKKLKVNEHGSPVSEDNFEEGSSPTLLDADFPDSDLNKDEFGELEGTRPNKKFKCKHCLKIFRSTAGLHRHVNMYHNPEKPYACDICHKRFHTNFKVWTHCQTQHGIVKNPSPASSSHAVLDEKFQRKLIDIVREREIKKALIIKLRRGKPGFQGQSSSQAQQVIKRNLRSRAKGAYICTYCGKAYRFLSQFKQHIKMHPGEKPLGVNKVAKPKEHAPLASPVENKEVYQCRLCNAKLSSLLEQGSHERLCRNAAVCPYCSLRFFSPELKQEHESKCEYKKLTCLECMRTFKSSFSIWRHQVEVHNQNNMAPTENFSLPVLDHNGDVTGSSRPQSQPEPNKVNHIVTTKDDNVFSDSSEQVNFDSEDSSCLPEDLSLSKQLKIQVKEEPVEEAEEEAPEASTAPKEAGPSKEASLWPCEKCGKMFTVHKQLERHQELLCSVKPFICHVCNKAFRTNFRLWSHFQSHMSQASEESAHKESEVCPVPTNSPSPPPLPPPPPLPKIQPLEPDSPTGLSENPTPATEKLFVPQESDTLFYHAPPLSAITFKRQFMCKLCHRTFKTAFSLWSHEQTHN
Chain of YY1 (P25490 whole entry, looked up): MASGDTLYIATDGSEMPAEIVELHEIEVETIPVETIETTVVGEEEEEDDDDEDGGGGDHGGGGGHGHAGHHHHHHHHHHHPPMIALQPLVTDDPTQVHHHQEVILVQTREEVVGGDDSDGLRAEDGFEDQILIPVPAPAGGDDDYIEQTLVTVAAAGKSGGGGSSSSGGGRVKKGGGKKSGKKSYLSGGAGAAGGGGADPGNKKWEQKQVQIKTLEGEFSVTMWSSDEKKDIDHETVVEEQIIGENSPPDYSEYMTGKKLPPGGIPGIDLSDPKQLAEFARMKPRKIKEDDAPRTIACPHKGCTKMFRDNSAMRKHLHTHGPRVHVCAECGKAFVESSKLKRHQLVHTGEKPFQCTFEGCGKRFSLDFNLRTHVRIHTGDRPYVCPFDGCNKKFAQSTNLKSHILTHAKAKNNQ
Chain of ZDHHC6 (Q9H6R6 whole entry, looked up): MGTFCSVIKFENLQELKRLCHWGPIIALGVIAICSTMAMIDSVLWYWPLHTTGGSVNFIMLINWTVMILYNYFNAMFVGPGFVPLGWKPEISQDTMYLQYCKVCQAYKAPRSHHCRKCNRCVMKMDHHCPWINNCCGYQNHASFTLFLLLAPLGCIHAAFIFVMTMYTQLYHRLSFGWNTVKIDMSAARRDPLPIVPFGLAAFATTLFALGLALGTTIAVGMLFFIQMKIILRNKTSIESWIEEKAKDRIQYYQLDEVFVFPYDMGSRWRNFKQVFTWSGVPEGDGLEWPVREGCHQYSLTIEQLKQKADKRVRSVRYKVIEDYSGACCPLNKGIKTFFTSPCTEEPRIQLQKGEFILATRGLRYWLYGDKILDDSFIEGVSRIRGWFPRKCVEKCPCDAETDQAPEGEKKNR
Chain of ZBTB17 isoform 2 (Q13105 whole entry, looked up, canonical isoform): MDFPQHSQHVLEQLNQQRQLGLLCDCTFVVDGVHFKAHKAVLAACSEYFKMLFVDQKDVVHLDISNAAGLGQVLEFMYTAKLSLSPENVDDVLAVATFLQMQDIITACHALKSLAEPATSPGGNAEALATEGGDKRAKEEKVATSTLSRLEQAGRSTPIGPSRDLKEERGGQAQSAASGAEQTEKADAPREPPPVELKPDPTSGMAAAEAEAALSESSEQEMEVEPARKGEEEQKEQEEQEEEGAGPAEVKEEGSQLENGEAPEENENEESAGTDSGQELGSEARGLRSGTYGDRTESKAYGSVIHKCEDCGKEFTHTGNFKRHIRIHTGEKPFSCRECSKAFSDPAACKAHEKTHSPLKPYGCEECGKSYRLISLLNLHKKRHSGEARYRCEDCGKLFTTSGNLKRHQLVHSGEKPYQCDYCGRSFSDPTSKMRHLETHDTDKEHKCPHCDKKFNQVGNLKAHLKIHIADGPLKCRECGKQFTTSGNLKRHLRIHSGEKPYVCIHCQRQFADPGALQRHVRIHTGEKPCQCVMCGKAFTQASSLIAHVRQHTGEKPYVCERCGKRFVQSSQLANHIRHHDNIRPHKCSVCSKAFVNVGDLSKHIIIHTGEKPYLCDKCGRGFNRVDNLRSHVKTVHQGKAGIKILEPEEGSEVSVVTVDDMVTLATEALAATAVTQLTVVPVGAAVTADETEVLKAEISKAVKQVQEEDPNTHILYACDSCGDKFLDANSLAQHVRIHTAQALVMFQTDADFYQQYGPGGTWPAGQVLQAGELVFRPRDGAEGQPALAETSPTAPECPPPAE
Chain of ZDHHC5 (Q9C0B5 whole entry, looked up): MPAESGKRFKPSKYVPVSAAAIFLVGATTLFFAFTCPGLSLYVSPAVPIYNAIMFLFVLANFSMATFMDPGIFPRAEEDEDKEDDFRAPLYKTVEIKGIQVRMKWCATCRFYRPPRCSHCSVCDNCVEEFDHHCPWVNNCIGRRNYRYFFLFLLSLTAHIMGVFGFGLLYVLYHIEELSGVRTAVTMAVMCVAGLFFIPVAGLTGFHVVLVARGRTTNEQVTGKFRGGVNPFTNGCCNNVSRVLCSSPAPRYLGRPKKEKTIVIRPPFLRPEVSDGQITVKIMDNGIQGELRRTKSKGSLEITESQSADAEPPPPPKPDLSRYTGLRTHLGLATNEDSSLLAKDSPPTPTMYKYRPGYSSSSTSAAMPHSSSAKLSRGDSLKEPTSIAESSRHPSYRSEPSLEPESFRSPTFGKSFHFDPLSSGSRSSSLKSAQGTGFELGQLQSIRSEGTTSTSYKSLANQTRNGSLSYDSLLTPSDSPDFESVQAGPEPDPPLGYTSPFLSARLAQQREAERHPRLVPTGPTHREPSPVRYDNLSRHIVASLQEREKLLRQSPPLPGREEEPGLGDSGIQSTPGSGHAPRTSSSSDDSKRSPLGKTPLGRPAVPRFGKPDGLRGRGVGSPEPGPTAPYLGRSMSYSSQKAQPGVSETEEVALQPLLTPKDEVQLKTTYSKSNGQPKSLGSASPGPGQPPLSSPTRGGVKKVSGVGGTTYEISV
Chain of YWHAZ (UniProt P63104) (P63104 whole entry, looked up): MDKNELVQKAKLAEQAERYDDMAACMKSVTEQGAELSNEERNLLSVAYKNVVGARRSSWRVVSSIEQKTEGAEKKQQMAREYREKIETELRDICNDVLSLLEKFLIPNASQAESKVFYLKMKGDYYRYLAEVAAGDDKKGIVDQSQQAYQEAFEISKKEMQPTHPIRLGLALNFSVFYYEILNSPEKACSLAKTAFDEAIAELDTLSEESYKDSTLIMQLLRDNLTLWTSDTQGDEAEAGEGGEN

CNc1nc(-c2ccc3c(N)n[nH]c3c2)cc(N2C[C@@H](C(=O)NC3CCCCC3)CC[C@H]2C)n1
inactive: [1] -0.015 | [2] 0.179 | [3] -0.097 | [4] 0.031 | [5] -0.08 | [6] -0.011 | [7] -0.111 | [8] -0.014 | [9] -0.136 | [10] 0.012 | [11] 0.104 | [12] 0.017 | [13] 0.121 | [14] 0.011 | [15] -0.03 | [16] 0

C[C@H](Nc1ncnc2nc[nH]c12)c1cc2cccc(Cl)c2c(=O)n1-c1ccccc1 [duvelisib]
inactive: [1] 0.056 | [2] -0.144 | [3] 0.171 | [4] -0.084 | [5] -0.007 | [6] 0.033 | [7] 0.081 | [8] 0.027 | [9] 0.019 | [10] -0.126 | [11] -0.002 | [12] 0.036 | [13] 0.04 | [14] -0.044 | [15] 0.082 | [16] -0.038

Cc1ccc(-n2nc(C(C)(C)C)cc2NC(=O)Nc2ccc(OCCN3CCOCC3)c3ccccc23)cc1 [doramapimod]
active: [12] 0.264
inactive: [1] 0.022 | [2] -0.12 | [3] 0 | [4] 0.013 | [5] -0.037 | [6] -0.013 | [7] 0.069 | [8] -0.029 | [9] 0.052 | [10] 0.038 | [11] -0.056 | [17] 0.169 | [13] -0.025 | [14] 0.027 | [15] 0.113 | [16] 0.359

Cn1cncc1[C@@](N)(c1ccc(Cl)cc1)c1ccc2c(c1)c(-c1cccc(Cl)c1)cc(=O)n2C [tipifarnib]
inactive: [1] 0.059 | [2] -0.112 | [3] 0.127 | [4] -0.123 | [5] 0.009 | [6] -0.053 | [7] -0.02 | [9] 0.111 | [10] 0.043 | [11] -0.183 | [17] 0.113 | [12] 0.032 | [13] -0.014 | [14] 0.013 | [18] 0.086 | [15] -0.047

CNCc1ccc(-c2[nH]c3cc(F)cc4c3c2CCNC4=O)cc1 [rucaparib]
inactive: [1] -0.078 | [2] -0.016 | [3] -0.057 | [4] -0.041 | [5] -0.05 | [6] -0.071 | [8] -0.272 | [9] 0.029 | [10] 0.19 | [11] -0.047 | [17] 0.4 | [12] -0.034 | [13] 0.115 | [14] 0.086 | [18] 0.176 | [15] -0.067

Cn1cc(-c2ccc3nnc(C(F)(F)c4ccc5ncccc5c4)n3n2)cn1
inactive: [1] -0.037 | [2] -0.066 | [3] -0.007 | [4] -0.045 | [5] -0.056 | [6] 0.107 | [7] -0.009 | [8] -0.054 | [9] 0.008 | [10] -0.056 | [11] 0.038 | [17] -0.081 | [12] -0.029 | [13] 0.048 | [14] -0.009 | [15] 0.091

C[C@@H](Oc1cc(-c2cnn(C3CCNCC3)c2)cnc1N)c1c(Cl)ccc(F)c1Cl [crizotinib]
inactive: [1] 0.017 | [2] 0.026 | [3] 0.081 | [4] 0.008 | [5] -0.021 | [6] 0.127 | [7] -0.1 | [8] -0.077 | [9] -0.042 | [10] 0.089 | [11] -0.109 | [17] 0.032 | [12] -0.064 | [13] 0.017 | [14] 0.075 | [15] -0.131 | [16] -0.187

Cc1cc(SCc2sc(-c3ccc(C(F)(F)F)cc3)nc2C)ccc1OCC(=O)O
inactive: [1] 0.005 | [2] 0.119 | [3] -0.02 | [4] 0.012 | [5] 0.002 | [6] -0.027 | [7] 0.043 | [8] 0.041 | [9] -0.034 | [10] -0.039 | [11] 0.199 | [12] -0.04 | [13] -0.249 | [14] -0.03 | [15] -0.075 | [16] 0.031

Cc1nc(Nc2ncc(C(=O)Nc3c(C)cccc3Cl)s2)cc(N2CCN(CCO)CC2)n1 [dasatinib]
inactive: [1] 0.006 | [2] -0.149 | [3] -0.094 | [4] -0.044 | [5] -0.001 | [6] 0.035 | [7] -0.005 | [8] -0.034 | [9] 0.038 | [10] 0.123 | [11] -0.214 | [12] -0.002 | [13] -0.163 | [14] 0.019 | [15] -0.063 | [16] -0.112

O=C1NC(=NCc2cccs2)S/C1=C\c1ccc2ncccc2c1
inactive: [1] 0.023 | [2] -0.201 | [3] -0.13 | [4] -0.154 | [5] -0.014 | [6] 0.042 | [7] -0.024 | [8] -0.081 | [9] 0.003 | [10] -0.062 | [11] 0.077 | [17] -0.035 | [12] 0.064 | [13] -0.125 | [14] 0.091 | [15] 0.161

CS(=O)(=O)c1ccc(-c2cnc(N)c(C(=O)Nc3ccccc3)n2)cc1
inactive: [1] 0.017 | [2] -0.013 | [4] -0.017 | [5] -0.061 | [6] -0.063 | [19] -0.013 | [7] 0.048 | [8] 0.021 | [9] -0.056 | [10] 0 | [11] 0.066 | [20] -0.069 | [17] 0.1 | [12] -0.005 | [13] 0.067 | [14] 0.129

COc1cc2ncnc(Nc3ccc(F)c(Cl)c3)c2cc1OCCCN1CCOCC1 [gefitinib]
inactive: [1] -0.001 | [2] 0.007 | [4] 0.005 | [5] -0.076 | [6] -0.029 | [7] -0.125 | [8] 0.025 | [9] -0.033 | [10] 0.021 | [11] 0.004 | [17] -0.062 | [12] 0.04 | [13] -0.067 | [14] 0.031 | [15] 0.062 | [16] 0.023

CC[C@H](C)n1cc(C)c2c(C(=O)NCc3c(C)cc(C)[nH]c3=O)cc(-c3ccc(N4CCNCC4)nc3)cc21
active: [6] 0.526
inactive: [1] 0.009 | [2] 0.072 | [4] 0.008 | [5] 0.061 | [7] 0.059 | [8] -0.187 | [9] 0.032 | [10] -0.012 | [11] 0.164 | [17] 0.013 | [12] -0.022 | [13] -0.046 | [14] -0.052 | [15] -0.099 | [16] -0.064

NC(=O)c1ccc2nc(-c3ccc(Oc4ccc(Cl)cc4)cc3)[nH]c2c1
inactive: [1] -0.012 | [2] -0.021 | [4] 0.011 | [5] 0.03 | [6] 0.052 | [19] 0.03 | [7] 0.053 | [8] 0.037 | [9] 0.045 | [10] 0.027 | [11] -0.034 | [17] 0.025 | [12] -0.046 | [13] 0.14 | [14] 0.027 | [15] 0.022

O=C(CCCCCCC(=O)Nc1ccccc1)NO [vorinostat]
inactive: [1] -0.02 | [2] 0.39 | [4] -0.013 | [5] 0.134 | [6] 0.002 | [7] 0.079 | [8] -0.005 | [9] 0.091 | [10] -0.039 | [11] 0.04 | [17] -0.065 | [12] -0.079 | [13] -0.021 | [14] -0.02 | [18] -0.108 | [15] 0.006

CC(C)c1cnn2c(NCc3ccccc3)cc(NCCCCCCN)nc12
inactive: [1] 0.014 | [2] -0.026 | [4] 0.052 | [6] -0.019 | [19] 0.054 | [7] -0.027 | [8] 0.138 | [9] -0.122 | [10] 0.177 | [11] -0.151 | [17] 0.004 | [12] -0.061 | [13] -0.229 | [14] 0.007 | [15] -0.008
active: [5] -0.24

C#Cc1cccc(Nc2ncnc3cc(OCCOC)c(OCCOC)cc23)c1 [erlotinib]
inactive: [1] 0.011 | [2] -0.07 | [4] 0.011 | [5] -0.019 | [6] 0.005 | [19] -0.048 | [7] 0.235 | [8] 0.081 | [9] -0.066 | [10] -0.091 | [11] 0.075 | [17] -0.099 | [12] 0.091 | [13] 0.163 | [14] 0.028 | [15] 0.09
